About 2,500 (0.74%) of roughly 340,000 compounds were called active. Many of the other results were omitted from the sample, so actives are more common in it than they were. Values without a mark were called inactive.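 Rule for the calls: active = inhibition above about 55% (limit read from the data); inactive = the rest.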

The nature of this assay: blockers of Gli reporter signaling – luciferase luminescence, Sufu-KO-LIGHT cells, uHTS, primary screen (AID 588413).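 Note: 0% = DMSO-treated cells and 100% = wells with medium but no cells.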 Particulars: Sufu-KO-LIGHT fibroblasts, at 5 µM, hits give high values.
With `Cc1cccc(C(=O)OCC(=O)Nc2sc3c(c2C#N)CCC3)c1`, the inhibition was -6.89%.

As to `CC(C)c1ccc(C=NNc2ccc([N+](=O)[O-])cn2)cc1`, the inhibition was -110%.

For the compound `O=C(CN(CC1CCCO1)C(=O)CNS(=O)(=O)c1ccc(F)cc1)NCc1ccco1` (stereo not given), the inhibition is 0.03%.

`CNC(=O)c1ccsc1NC(=O)c1ccc(S(=O)(=O)N2CCc3ccccc32)cc1`: the inhibition was 5.3%.

For the compound `Cc1ccc(S(=O)(=O)N2CCN(C(=O)c3ccc(-n4cncn4)c([N+](=O)[O-])c3)CC2)cc1`, the inhibition was 1.3%.

For `Cc1ccccc1N1CCN(CC(=O)NCc2ccc(Cl)cc2)CC1`, the inhibition was 6.04%.

Regarding `COc1ccccc1CNC(=O)C1CCN(c2nc3ccccc3o2)CC1`, the inhibition was 79.4% (active).

For the compound `NC1=NC(=O)C(Cc2cccc(Cl)c2Cl)S1` (stereo not given), the inhibition was -27.7%.

`Cc1ccc(-n2c(O)c(C=Nc3ccc(S(=O)(=O)Nc4ncccn4)cc3)c3ccccc3c2=O)cc1C`: the inhibition was -0.18%.

Consider `NS(=O)(=O)c1cc(Cl)c(Cl)c(S(N)(=O)=O)c1`, for which the inhibition was -6.05%.

Turning to `CCN(CC)CCNC(=O)c1ccc(NC(=O)c2cc(-c3ccncc3)nc3ccccc23)cc1`, the inhibition was 64.3% (active).

Turning to `COc1cccc(/C=N/Nc2ccc(S(=O)(=O)Nc3ccccc3C(=O)O)cc2[N+](=O)[O-])c1O`, the inhibition is 6.14%.

Turning to `COCC(=O)Nc1ccc(Br)cc1`, the inhibition was -3.01%.

As for `CCOc1cccc(C(=O)Nc2cnn(Cc3ccccc3)c2)c1`, the inhibition is -43.8%.

Take `COc1ccc2c(c1)c(=Cc1ccc(N(C)C)cc1)c1cc(-c3ccccc3)[n+](C)n12`: the inhibition was 71.7% (active).

Take `C[C@]1(C(=O)NCCc2c[nH]c3ccccc23)C=C[C@@H](Cc2ccccc2)N1C(=O)c1ccccc1`: the inhibition was 6.62%.

`Cc1sc2nc(SCCO)n(-c3ccccc3)c(=O)c2c1C`: the inhibition was 3.29%.

Take `NC(=O)N1CCCC1C(=O)Nc1ccc(Cl)c(Cl)c1` (stereo not given): the inhibition was 1.62%.

Regarding `CC(C)c1ccc2c(c1)c(SC(C)(C)C)c(CC(C)(C)C(=O)O)n2Cc1ccc(Cl)cc1`, the inhibition was -0.1%.

Regarding `COc1cc2ccccc2cc1C(=O)N1CCOCC1`, the inhibition was -5.57%.

Regarding `CCOC(=O)c1c(C)[nH]c(C(=O)NCCN2CCOCC2)c1C`, the inhibition is 17.9%.

On to `Cc1cc(C)n(-c2c(F)c(F)c(COC(=O)c3ccccc3)c(F)c2F)n1`, for which the inhibition was 6.99%.

In the case of `CCOc1ccc(-n2c(O)c(/C=N/c3ccnn3Cc3ccncc3)c3ccccc3c2=O)cc1`, the inhibition is 62.7% (active).

Consider `O=C(OC1CCOC1=O)c1ccc(-c2nc3ccccc3s2)s1` (stereo not given), for which the inhibition was -21%.

Consider `OCC1(Cc2ccccc2C(F)(F)F)CCN(Cc2cccc3cnccc23)CC1`, for which the inhibition was 25.5%.

For the origin of these results see PubChem BioAssay AID588413 (Sanford-Burnham Center for Chemical Genomics, 2011).
